High-throughput results: PubChem, National Center for Advancing Translational Sciences (NCATS)
DT40 TDP1 no CPT – qHTS for Inhibitors of human tyrosyl-DNA phosphodiesterase 1 (TDP1): qHTS in cells in absence of CPT; AID 686978, 2013; 420,000 compounds, 15% hits; Potency, µM (series often up to 46.2 µM), for the others: at the top dose activity change, negative = growth inhibition, usual class: inhibitors; DT40 Tdp1-/- hTDP1 cells, no CPT, ATP luminescence, 48 h; also: potency is read from the fitted curve at half-maximal effect; nearly all actives have a fitted effect of over 55% in size
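Camptothecin absent (DMSO only). Human TDP1-complemented DT40 knockout cells, 400 cells/well, 37 °C for minimum 48 hr; ATP measured via CellTiter-Glo, 30 min dark incubation, luminescence.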
IL1B secr inh – qHTS for Inhibitors of Inflammasome Signaling: IL-1-beta AlphaLISA Primary Screen; activity change, % at 57.5 µM; AID 743279, 2014; THP-1 LPS/ATP IL-1B secretion, AlphaLISA, 16 h; stronger effect = lower value; 360,000 compounds, 4.7% hits; in the data active = activity change below about -50%; inconclusive = mostly about -30% to -49%
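Secreted IL-1B measured by AlphaLISA bead assay after 16 h compound exposure of THP-1 cells; compounds (final up to 57.5 uM) added 1 h before LPS (250 ng/mL) and ATP (1.25 mM) stimulation; lower signal means less secretion.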
ELG1 repair inh – qHTS screen for small molecules that inhibit ELG1-dependent DNA repair in human embryonic kidney (HEK293T) cells expressing luciferase-tagged ELG1; AID 504467, 2011; Potency, µM (series often up to 46.1 µM), for the others: at the highest dose activity change, negative = inhibition, usual class: inhibitors; 330,000 compounds, 2.3% hits; HEK293T ELG1-luciferase reporter, luminescence, 16 h; DNA damage induced by 5-fluorouridine; also: potency is read from the fitted curve at half-maximal effect; nearly all actives have a fitted effect of over 55% in size
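Overnight (16 hr) co-exposure of 2,000 cells/well to 5-fluorouridine and compound at 37 °C preceded detection. Luciferase was quantified via ONE-Glo luminescence; loss of signal denotes inhibition.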
RORgamma inh – qHTS for inhibitors of ROR gamma transcriptional activity; Drosophila S2 Gal4-RORgamma UAS-luciferase reporter, 20 h; 310,000 compounds, 5.4% hits; Nuclear receptor ROR-gamma (Mus musculus), P51450; Potency, µM (top dose mostly 53.6 µM), without a hit: top-dose activity change, negative = inhibition, most hits filed as inhibitors; also: potency is read from the fitted curve at half-maximal effect; nearly all actives have a fitted effect of over 60% in size
Target sequence (P51450 whole entry, looked up, the tested form may be a part): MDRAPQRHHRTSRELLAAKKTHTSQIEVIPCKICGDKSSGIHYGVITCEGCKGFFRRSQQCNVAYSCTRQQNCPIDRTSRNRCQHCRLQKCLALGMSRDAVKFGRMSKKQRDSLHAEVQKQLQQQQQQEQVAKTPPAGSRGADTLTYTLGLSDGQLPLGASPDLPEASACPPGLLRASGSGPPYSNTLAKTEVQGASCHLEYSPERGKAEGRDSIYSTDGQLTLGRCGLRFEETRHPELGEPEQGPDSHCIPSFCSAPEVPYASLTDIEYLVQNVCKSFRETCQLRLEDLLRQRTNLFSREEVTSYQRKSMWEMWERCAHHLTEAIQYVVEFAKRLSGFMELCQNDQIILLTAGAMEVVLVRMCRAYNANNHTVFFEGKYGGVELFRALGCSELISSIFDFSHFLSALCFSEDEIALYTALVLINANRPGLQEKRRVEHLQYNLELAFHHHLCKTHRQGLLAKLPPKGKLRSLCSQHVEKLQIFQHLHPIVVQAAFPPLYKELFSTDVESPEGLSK
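ROR gamma transcriptional activity was tracked as Gal4-UAS luciferase output in stably transfected Drosophila Schneider cells, with compound added 1 hr before 700 uM copper sulfate induction and a 20 hr ambient-temperature incubation.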
TDP1 cell CPT – qHTS for Inhibitors of human tyrosyl-DNA phosphodiesterase 1 (TDP1): qHTS in cells in presence of CPT; Potency, µM (doses to about 46.2 µM), without a hit: at the top dose activity change, negative = growth inhibition, hits mostly inhibitors; chicken DT40 Tdp1-/-;hTDP1 cells + 20 nM CPT, ATP luminescence, 48 h; 420,000 compounds, 12% hits; also: potency is read from the fitted curve at half-maximal effect; nearly all actives have a fitted effect of over 55% in size
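Chicken DT40 Tdp1-/- cells complemented with human TDP1, 400 cells/well, exposed to compounds plus 20 nM camptothecin for at least 48 h at 37 C; viability read as ATP content by CellTiter-Glo luminescence.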
VP16 counter – VP16 counterscreen qHTS for inhibitors of ROR gamma transcriptional activity. 310,000 compounds, 3.5% hits. Drosophila S2 Gal4-VP16 UAS-luciferase, luminescence, 20 h. Potency, µM (top dose mostly 53.6 µM), for the others: at the top dose activity, negative = inhibition, most hits filed as inhibitors;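 also: Gal4-VP16 expression switched on by copper sulfate through the metallothionein promoter; potency is read from the fitted curve at half-maximal effect; nearly all actives have a fitted effect of over 50% in size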
Active calls of the source: *; ? = inconclusive; nt = no result shown; ! = not active in a repeat; [ ] = remark or other dose. Sampled rows, rich in hits. Any-hit rate of the full collection: about 21%. Unless noted, calls follow the shape of the dose curve; as a rule, active = well fitted curve in the direction sought with a large enough effect; inconclusive = small, poorly fitted or top-dose-only effect, or another doubt; inactive = no such curve, though single readings can be large; an effect the other way counts as inactive or inconclusive. % is scaled to controls: 0 for no effect and ±100 for the full control effect.

SMILES	DT40 TDP1 no CPT	IL1B secr inh	ELG1 repair inh	RORgamma inh	TDP1 cell CPT	VP16 counter
O=C(NCc1ccc(F)cc1Cl)c1cc(=O)[nH]c2ccc(S(=O)(=O)N3CCCCC3)cc12	-23%	nt	nt	nt	-17%	nt
Cc1ccc(S(=O)(=O)NCc2ccc(C(=O)NCCN(Cc3ccccc3)C(C)C)cc2)cc1	16µM*	-66*	?	7%	?	-6%
C[C@H]1CN([C@@H](C)CO)C(=O)CCCn2cc(nn2)CO[C@@H]1CN(C)C(=O)CCC(F)(F)F	?	13	nt	nt	-14%	nt
CSc1ncc(CN2CCC(C(=O)Nc3cccc(-c4cscn4)c3)CC2)cn1	?	?	23µM*	25%	?	-4%
CC(=O)NCc1ccc(-c2csc(NC(=O)CCc3nc4ccccc4c(=O)[nH]3)n2)s1	?	20	21µM*	nt	?	nt
COc1ccc(CCC(=O)NC2CC(=O)N(c3ccc(F)cc3)C2)cc1 (configuration not stated)	-6%	nt	nt	nt	2%	nt
COc1cccc(C(O)c2nc(-c3cccc(C#N)c3)cs2)c1 (configuration not stated)	?	-5	nt	nt	?	nt
Cc1noc(C)c1COc1ccccc1C(=O)N1CCN(c2cccc(Cl)c2)CC1	?	7	9.2µM*	nt	?	nt
Cc1ccccc1NC(=S)N(Cc1ccccc1)Cc1cccnc1	-7%	-60*	1%	?	0%	22%
O=C(N/N=C/c1ccc(N2CCOCC2)cc1)c1ccc(O)cc1	?	9	?	4.5µM*	?	?
CCOc1ccc(NC(=O)CN(C)C(=O)C2CCCO2)cc1OCC (configuration not stated)	5%	6	-3%	nt	4%	nt
Fc1cccc(NC(=S)NC2CCCCCCC2)c1	?	?	3%	3.5µM*	23µM*	7.1µM*
O=C(C[N+]1(CC#Cc2ccccc2)CCOCC1)c1ccccc1	16µM*	-19	-9%	-8%	?	-6%
CCOc1ccccc1/C=C(/NC(=O)c1ccccc1)C(=O)NC(C)c1ccccc1 (configuration not stated)	?	-24	-9%	14%	23µM*	4%
Cc1ccc(S(=O)(=O)N(C)CCCC(=O)Nc2ccc(F)cc2)cc1	-25%	1	?	21%	21µM*	6%
CC(=O)N1CCCc2cc(S(=O)(=O)N(CC(C)C)CC(C)C)ccc21	?	0	-20%	-24%	26µM*	1%
CCOC(=O)c1ccc(S(=O)(=O)Nc2ccc(N3CCOCC3)cc2)cc1	?	1	4%	?	21µM*	-4%
Cc1ccsc1CNCc1cc(Cl)ccc1O	-23%	-19	27%	nt	-27%	nt
Cn1c(SCC(=O)NC2CCS(=O)(=O)C2)nc2ccccc21 (configuration not stated)	-25%	?	14%	nt	-17%	nt
Cc1noc(C)c1-c1ccc2ncnc(NCc3cccc(Cl)c3)c2c1	nt	nt	nt	-15%	nt	9%
CC(=O)N1c2ccc(S(=O)(=O)N(C)CC(=O)Nc3cccc(C)c3)cc2CC1C (configuration not stated)	?	0	0%	?	?	?
CN(c1ncnc2c1c(-c1ccccc1)cn2-c1ccc(F)cc1)C1CCCCC1	23µM*	nt	nt	nt	?	nt
Cc1ccccc1-c1cc2nc(NCc3ccccc3)n(C)c(=O)c2s1	?	-25	nt	nt	9.2µM*	nt
CCn1c(SC(=O)NC2CCCCC2)nnc1-c1cccs1	23µM*	-20	?	7.9µM*	21µM*	?
Cc1cccc(C(=O)N[C@H](C(=O)Nc2nc(C)cs2)C(C)C)c1	7.3µM*	10	10%	25%	8.2µM*	-11%
SMILES	DT40 TDP1 no CPT	IL1B secr inh	ELG1 repair inh	RORgamma inh	TDP1 cell CPT	VP16 counter
CN(C)S(=O)(=O)N1CCC(c2ccc(F)cc2)C(COc2ccc3c(c2)OCO3)C1 (configuration not stated)	?	-27	16µM*	4%	?	2%
COc1cc(Br)c(-c2sc(Nc3ccccc3)n[n+]2-c2ccc(F)cc2)cc1OC	-28%	-13	0%	6.3µM*	-1%	-20%
COc1cccc2c1ncc1c(-c3ccc(C)cc3)nn(-c3cccc([N+](=O)[O-])c3)c12	-3%	nt	nt	nt	-5%	nt
O=C(NCCCCNC(=O)c1ccccc1F)c1ccccc1F	?	7	-1%	-7%	0%	-9%
COCCNC(=O)CCSc1nc(-c2ccc(OC)cc2)cc(C(F)(F)F)n1	21µM*	-8	?	?	23µM*!	-4%
O=C(NCC1Cc2cccc(-c3cccnc3)c2O1)c1cc(-c2ccccc2)n[nH]1 (configuration not stated)	?	nt	nt	nt	-1%[9.04 µM]	nt
COc1ccc(CC(=O)Nc2cccc(-c3nnc(-c4ccco4)o3)c2)cc1	7.3µM*	-20	?	13%	7.3µM*	-6%
O=C(NCCN1C(=O)S/C(=C\c2ccc(OC(F)F)cc2)C1=O)[C@@H]1CCCN1C(=O)c1cccs1	?	?	?	-8%	?	5%
Cc1ccc2c(=O)cc(C(=O)Nc3ccc(S(=O)(=O)N4CCCCC4C)cc3)oc2c1C (configuration not stated)	-21%	nt	nt	nt	-9%	nt
COc1ccc(CCNC(=O)CSc2nnc(NC(C)=O)s2)cc1OC	-6%	14	?	2%	-4%	1%
CCOC(=O)N/N=C\C=C\c1ccco1	?	22	?	-7%	-1%	14%
Cc1n[nH]c(=S)n1/N=C/c1ccc(-c2ccc(Cl)cc2)o1	-4%	14	nt	nt	2%	nt
COc1ccccc1NC(=O)C1=C(C)Nc2nc(-c3ccccc3)nn2C1c1ccccn1 (configuration not stated)	-2%	-3	?	-1%	9%	7%
CC(C)CCn1c(=O)c2sccc2n2c(CCCC(=O)NC(C)C)nnc12	-8%	nt	nt	nt	-16%	nt
CC(C)(C)C1CC=C2C(C#N)=C(N)C(C#N)(C#N)C(c3cccs3)C2C1 (configuration not stated)	nt	nt	-1%	-2%	nt	6%
COc1ccc(C(=O)Nc2nc(OCC(F)(F)F)cnc2/C=C\c2ccccc2)c(OC)c1	?	-14	nt	nt	21µM*	nt
